Results with a measured potency or affinity are listed apart. A number with no mark means an inactive call.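 The calls were made as follows: active = signal-lowering compounds whose fitted half-maximal concentration is at or below twice the top tested dose in every run; inconclusive = runs disagree, flat 30 to 70% inhibition, or poor curve fit; inactive = the rest.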

Sequence of Protein S100-A4 (Homo sapiens) (P26447 whole entry, looked up): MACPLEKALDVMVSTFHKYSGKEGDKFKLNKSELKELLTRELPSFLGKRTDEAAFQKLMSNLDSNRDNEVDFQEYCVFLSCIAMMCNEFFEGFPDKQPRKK

This experiment concerns the target Protein S100-A4 (Homo sapiens) (UniProt P26447). Description: S100A4-myosin IIA binding inhibitor potency, dose response, biochemical, fluorescence polarization, cherry-picked hits (AID 687001).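 Also: 0% = DMSO neutral control wells and -100% = TFP positive control wells.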 The settings on record: FP, S100A4/TAMRA-myosin IIA peptide binding; series mostly up to 11 µM; activity change, negative = inhibition: at the top concentration. A general note: Polarisation of emitted light reports the rotation of a fluorescent probe.
As to `CCCCCCCCNC(CO)(CO)CO`, the “activity change, negative = inhibition” value was -3.47%. Consider `CCCc1cn(CC[C@@H]2CC[C@H](NS(=O)(=O)c3ccccc3Cl)[C@@H](CO)O2)nn1`, for which the “activity change, negative = inhibition” value was 5.32%. Turning to `CC(=O)Nc1ccccc1-c1nc2cc(C#N)c(C#N)cc2[nH]c1=O`, the “activity change, negative = inhibition” value was 1.14%. Regarding `CCOc1ccc(NC(=O)CSc2nccn(-c3ccc4c(c3)OCCO4)c2=O)cc1`, the “activity change, negative = inhibition” value was 9.51%.

In the case of `O=C(O)c1ccccc1SCCS(=O)(=O)c1ccc(Cl)cc1Cl`, the “activity change, negative = inhibition” value was -2.33%.

In the case of `CC(OC(=O)/C=C/c1cccs1)C(=O)NC1CCCCC1C` (centres undefined), the “activity change, negative = inhibition” value was -1.61%. Regarding `CC(=O)Nc1ccc(S(=O)(=O)Nc2ccc3c(c2)OCO3)cc1`, the “activity change, negative = inhibition” value was -3.04%. For `Cc1cc(-c2nc(C)c(-c3nnc(SCC(=O)Nc4ccc(Cl)cc4)n3C)s2)no1`, the “activity change, negative = inhibition” value is 0.268%. On to `Cc1cc(C)c(C(=O)COC(=O)CNC(=O)c2ccccc2C)c(C)c1`, for which the “activity change, negative = inhibition” value is -0.1%. Turning to `O=S(=O)(c1ccc(F)cc1)N1C[C@H]2[C@@H](c3ccccc31)[C@H](CO)N2Cc1ccccc1Cl`, the “activity change, negative = inhibition” value was 19.3%. In the case of `CN1c2ccc(-c3cccc(F)c3)cc2[C@H]2[C@H](CCN2C(=O)c2ccccc2F)[C@H]1CO`, the “activity change, negative = inhibition” value was 0.162% [at 10 µM]. The figure for `CN1CCN(C(=O)C[C@@H]2C=C[C@@H](NS(=O)(=O)c3cccc(F)c3)[C@@H](CO)O2)CC1` is -1.92%.

As for `O=C(O)c1ccc2c(c1)C(=O)N(c1cccc3ccccc13)C2=O`, the “activity change, negative = inhibition” value is -4.76%. Turning to `C[C@@H]1CN([C@H](C)CO)C(=O)c2cc(N(C)C)ccc2O[C@@H](C)CCCCO[C@@H]1CN(C)C(=O)NC1CCCCC1`, the “activity change, negative = inhibition” value is 18.6%. Consider `C[C@H](CO)N1C[C@H](C)[C@H](CN(C)Cc2ccccc2)Oc2ccc(NS(=O)(=O)c3ccccc3)cc2CC1=O`, for which the “activity change, negative = inhibition” value was 3.85%.

On to `CC(C)(C)c1cc[n+](-c2[nH]c(=O)sc2/C=N/N=C(\[O-])c2ccccc2)cc1`, for which the “activity change, negative = inhibition” value was 0.307%. As to `CCCc1cc(C(=O)Nc2cccc3ccccc23)n(C)n1`, the “activity change, negative = inhibition” value was -4.12%. As to `O=C(NCCCc1ccccc1)c1cccc(NC(=O)C2CCC2)c1`, the “activity change, negative = inhibition” value is -3.35%.

For the compound `CC(NC(=O)COc1ccc(Br)cc1)C(=O)O` (centres undefined), the “activity change, negative = inhibition” value is -4.84%. The figure for `CC(C)c1ccc(/C=C(\NC(=O)c2ccccc2)C(=O)NCCCn2ccnc2)cc1` is -3.44%. Turning to `O=C(COC(=O)Cc1ccc(Cl)c(Cl)c1)Nc1ccc2[nH]c(=O)[nH]c2c1`, the “activity change, negative = inhibition” value was 1.28%.

In the case of `Oc1ccc(-c2cc(-c3ccc(O)cc3)nc(-c3ccccc3)n2)cc1`, the “activity change, negative = inhibition” value was 3.62%. As to `CC(C)n1c(CNC(=O)c2ccccc2F)nnc1SCC(=O)c1ccc(F)cc1`, the “activity change, negative = inhibition” value was 28%.

Consider `C[C@@H]1CN([C@H](C)CO)S(=O)(=O)c2ccc(C#CCN(C)C)cc2O[C@@H]1CN(C)CC1CC1`, for which the “activity change, negative = inhibition” value is 5.41%.

Values taken from PubChem BioAssay AID687001 (Broad Institute, 2013).
